Experimental data reported in PubChem BioAssay (NCATS).
Records with an inconclusive call do not appear. Active and inactive are the calls of the source. Unless noted, calls come from the whole dose curve; as a rule, active = well fitted curve in either direction with a large enough effect (not every such curve was filed as active); inconclusive = small, poorly fitted or top-dose-only effect, or another doubt; inactive = flat fitted curve, though single readings scatter.

How the values were obtained:
[1] = molecular target: Lysosomal acid glucosylceramidase (Homo sapiens) (UniProt P04062); assay: Glucocerebrosidase-p2 (AID 348; in the data active = potency below about 10 µM; note: potency is the fitted concentration of half-maximal effect); conditions: purified GBA, blue fluorogenic substrate, 40 min
Lysosomal acid glucosylceramidase (Homo sapiens), sequence (P04062 whole entry, looked up): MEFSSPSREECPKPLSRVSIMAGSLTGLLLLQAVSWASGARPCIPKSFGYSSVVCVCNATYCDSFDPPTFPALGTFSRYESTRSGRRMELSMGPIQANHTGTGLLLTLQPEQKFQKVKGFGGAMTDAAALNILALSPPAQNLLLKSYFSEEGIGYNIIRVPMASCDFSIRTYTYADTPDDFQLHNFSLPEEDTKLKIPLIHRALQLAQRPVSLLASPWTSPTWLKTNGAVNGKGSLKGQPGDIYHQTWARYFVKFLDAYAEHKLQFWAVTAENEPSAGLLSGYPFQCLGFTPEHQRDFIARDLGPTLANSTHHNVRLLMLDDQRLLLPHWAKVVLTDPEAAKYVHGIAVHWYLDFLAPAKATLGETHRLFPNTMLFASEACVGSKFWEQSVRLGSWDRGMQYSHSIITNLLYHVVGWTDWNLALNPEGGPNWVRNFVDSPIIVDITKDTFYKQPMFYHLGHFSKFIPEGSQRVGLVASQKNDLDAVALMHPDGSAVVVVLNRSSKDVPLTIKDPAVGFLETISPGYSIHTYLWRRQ
Outline: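 Compounds titrated from 0.6 nM upwards against 0.2 nM enzyme in pH 5.9 citric acid/KH2PO4, taurocholate, tween-20; blue fluorogenic substrate 80 uM, 40 min room temperature, stopped and read Ex 365/Em 440 for AC50.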

[2] = AP1 Signaling Pathway (AID 357); conditions: ME-180 AP-1-bla reporter, EGF-induced, beta-lactamase ratio, 5 h; at 7.69 µM (top of the series) unless noted; note: % is set by controls: 0 for no effect and ±100 for the full control effect
Outline: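 ME-180 cells with beta-lactamase reporter under AP-1 response element, stimulated with EC50 EGF; compounds tested in titration series, 5 h at 37 °C. CCF4 substrate added 2.5 h at room temperature; 460/530 nm emission ratio gave %activity and AC50.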

[3] = NFAT Signaling Pathway (AID 444); conditions: Jurkat NFAT-bla M1, carbachol, beta-lactamase ratio, 5 h; at 7.69 µM (top of the series) unless noted;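 note: carbachol stimulus at about its EC50 of 1 µM final; % is set by controls: 0 for no effect and ±100 for the full control effect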
Outline: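 Jurkat cells carrying an NFAT-driven β-lactamase reporter and co-transfected muscarinic M1 receptor were treated with compound plus carbachol (1 uM final, an EC50 level) for 5 h at 37 °C. CCF4 loading followed for 1 h at RT; 460/530 nm ratio gave %activity.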

[4] = Stat Signaling Pathway (AID 446); conditions: ME-180 SIE beta-lactamase reporter, IL-6 stimulated, 5 h; at 7.69 µM (top of the series) unless noted;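 note: ME-180 cervical cancer cells given 40 pM IL-6 alongside compound; SIE-controlled beta-lactamase reporter measured as 460/530 nm FRET emission ratio; % is set by controls: 0 for no effect and ±100 for the full control effect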
Outline: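 ME-180 cells carrying a SIE-driven beta-lactamase reporter are stimulated with 40 pM IL-6 for 5 h at 37C in the presence of compound. The 460/530 nm FRET substrate ratio is read after 2.5 h at RT. Data are normalised to 300 pM IL-6 and to 125 nM JAK inhibitor controls.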

[5] = molecular target: Glucocorticoid receptor (Homo sapiens) (UniProt P04150); assay: GR-EFC Redistribution (AID 451; calls by dose curve; note: potency is the fitted concentration of half-maximal effect); conditions: CHO-K1 GR-EFC translocation, beta-gal luminescence, 2 h
Glucocorticoid receptor (Homo sapiens), sequence (P04150 whole entry, looked up, the tested form may be a part): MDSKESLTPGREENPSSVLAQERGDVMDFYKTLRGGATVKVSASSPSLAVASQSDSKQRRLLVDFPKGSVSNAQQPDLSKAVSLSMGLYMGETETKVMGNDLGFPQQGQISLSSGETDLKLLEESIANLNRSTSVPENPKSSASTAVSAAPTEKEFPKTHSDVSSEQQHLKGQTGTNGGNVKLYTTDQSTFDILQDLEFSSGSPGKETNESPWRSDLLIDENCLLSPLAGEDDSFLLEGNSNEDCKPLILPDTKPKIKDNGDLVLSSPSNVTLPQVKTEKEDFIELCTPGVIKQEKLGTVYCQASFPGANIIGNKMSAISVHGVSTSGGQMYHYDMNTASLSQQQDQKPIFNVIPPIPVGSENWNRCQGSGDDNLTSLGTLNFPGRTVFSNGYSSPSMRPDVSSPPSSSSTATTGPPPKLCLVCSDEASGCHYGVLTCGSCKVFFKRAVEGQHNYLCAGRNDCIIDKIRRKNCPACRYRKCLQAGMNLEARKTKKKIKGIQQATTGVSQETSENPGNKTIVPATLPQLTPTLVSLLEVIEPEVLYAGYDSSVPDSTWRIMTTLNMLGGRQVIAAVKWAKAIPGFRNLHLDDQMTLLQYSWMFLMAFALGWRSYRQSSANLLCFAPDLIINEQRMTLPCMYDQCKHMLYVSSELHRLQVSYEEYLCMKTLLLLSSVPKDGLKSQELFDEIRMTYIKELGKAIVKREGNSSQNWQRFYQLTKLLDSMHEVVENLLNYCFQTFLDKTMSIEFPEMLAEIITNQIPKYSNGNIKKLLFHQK
Outline: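 CHO-K1 cells stably expressing nuclear-localized β-gal enzyme acceptor and GR fused C-terminally to the enzyme donor fragment; ligand-driven nuclear translocation restores β-gal by complementation. Compounds titrated up to 46 uM final, 2 h at 37 °C; luminescence read.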

[6] = molecular target: Mitogen-activated protein kinase 10 (Mus musculus) (UniProt Q61831); assay: JNK3 AlphaScreen Assay (AID 530); conditions: JNK3 lysate, c-Jun phosphorylation; series mostly up to 57.1 µM;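 note: kinase came from lysate of stimulated human HepG2 cells; signal reports phosphorylation of biotinylated GST-cJun 1-79 at Ser73 with 10 µM ATP; % is set by controls: 0 for no effect and ±100 for the full control effect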
Outline: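 JNK3 came from HepG2 lysates pre-activated with IL-1beta and TNF-alpha and phosphorylated biotinylated GST-cJun (1-79) at 10 uM ATP, pH 7.6, room temperature. Compounds were titrated. AlphaScreen signal used anti-phospho-cJun (Ser73) antibody.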

[7] = molecular target: 3',5'-cyclic-AMP phosphodiesterase 4B (Homo sapiens) (UniProt Q07343); assay: qHTS Assay for Inhibitors of PDE-IV (AID 607; active = well fitted activation curve with a large enough effect in the main read-out, with a control signal flat, not every such curve was filed as active; note: % of control where 0% means no effect); conditions: HEK293 ACTOne CNG channel cells, membrane potential fluorescence; series mostly up to 22.9 µM
3',5'-cyclic-AMP phosphodiesterase 4B (Homo sapiens), sequence (Q07343 whole entry, looked up): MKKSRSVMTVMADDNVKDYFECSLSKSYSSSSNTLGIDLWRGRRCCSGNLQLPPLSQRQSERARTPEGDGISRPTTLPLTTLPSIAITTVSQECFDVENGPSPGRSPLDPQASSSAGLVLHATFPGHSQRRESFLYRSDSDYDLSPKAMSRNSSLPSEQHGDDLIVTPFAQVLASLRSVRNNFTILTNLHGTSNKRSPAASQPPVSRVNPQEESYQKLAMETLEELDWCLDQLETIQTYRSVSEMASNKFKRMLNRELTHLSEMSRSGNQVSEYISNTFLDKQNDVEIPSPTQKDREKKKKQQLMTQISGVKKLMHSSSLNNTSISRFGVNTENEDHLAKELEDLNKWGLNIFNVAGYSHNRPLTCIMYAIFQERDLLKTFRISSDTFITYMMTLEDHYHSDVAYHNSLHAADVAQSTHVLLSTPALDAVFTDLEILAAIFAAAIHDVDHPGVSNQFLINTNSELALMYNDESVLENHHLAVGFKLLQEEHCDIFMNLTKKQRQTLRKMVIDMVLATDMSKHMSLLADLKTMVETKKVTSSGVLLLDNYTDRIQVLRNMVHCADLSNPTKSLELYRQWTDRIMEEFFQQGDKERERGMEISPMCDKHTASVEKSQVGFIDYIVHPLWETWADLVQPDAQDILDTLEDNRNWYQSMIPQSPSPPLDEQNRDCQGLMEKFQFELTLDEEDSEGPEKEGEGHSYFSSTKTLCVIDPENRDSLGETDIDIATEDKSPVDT
Outline: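 HEK293 ACTOne cells with CNG channel (1000/well), endogenous PDE4; membrane potential dye, compounds up to 22.9 uM final. Fluorescence Ex 535/Em 590; RO 20-1724 (100 uM final) as reference.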

[8] = qHTS Assay for Lipid Storage Modulators (AID 1519; calls by dose curve); conditions: Drosophila S3 cells, BODIPY lipid droplet/cell ratio, laser cytometry, cells loaded with oleic acid; for activity change, negative = inhibition: at 57.5 µM (top of the series)
Outline: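 Cells seeded at 5,000 per well were treated with compounds over a concentration series and loaded with oleic acid (400 uM, as added). Lipid droplet fluorescence (488 nm excitation, 500-530 nm channel) was read by laser-scanning cytometry and normalized to 20 uM Triacsin C.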

[9] = Primary qHTS for small molecule stabilizers of the endoplasmic reticulum resident proteome: Secreted ER Calcium Modulated Protein (SERCaMP) assay (AID 1508630; active = well fitted curve in the direction sought with a large enough effect; an effect the other way counts as inactive or inconclusive; note: % is set by controls: 0 for no effect and ±100 for the full control effect); conditions: SH-SY5Y GLuc-SERCaMP (Gaussia luciferase released on ER calcium loss) secretion, thapsigargin, luminescence; series mostly up to 38.4 µM
Outline: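 GLuc-SERCaMP-expressing SH-SY5Y cells, pretreated 16 h with compound, are challenged with thapsigargin to empty ER calcium stores; after 4 h, coelenterazine is added directly to the medium and luminescence is imaged.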

[10] = molecular target: Glucocorticoid receptor (Homo sapiens) (UniProt P04150); assay: GR-GFP Redistribution (AID 450;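 active = compounds whose dose series gives a full or clear partial fitted curve of increased nuclear translocation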; note: potency is the fitted concentration of half-maximal effect); conditions: U2OS GR-GFP nuclear translocation, laser cytometry, 2 h
[11] = Confirmation and Secondary Assay for Modulators of Hemoglobin Beta Chain Splicing at IVS2 705 locus (AID 930; active = well fitted curve in the direction sought with a large enough effect; an effect the other way counts as inactive or inconclusive;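 note: HeLa cells stably expressing the EGFP-705 splicing reporter; GFP fluorescence per well restored by corrected splicing of the IVS2-705 intron in EGFP; % of control where 0% means no effect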); conditions: HeLa EGFP-705 splicing reporter, GFP fluorescence, 48 h; series mostly up to 38.3 µM
Outline: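 Fluorescence gain (488 nm laser, 500-520 nm PMT) reflects restored correct splicing of a mutant IVS2-705 intron inside EGFP in stably transfected HeLa cells after 2-day compound treatment.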

[12] = molecular target: Ubiquitin carboxyl-terminal hydrolase 1 (Homo sapiens) (UniProt O94782); assay: Inhibitors of USP1/UAF1: Pilot qHTS (AID 504865; active = well fitted curve in the direction sought with a large enough effect; an effect the other way counts as inactive or inconclusive;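 note: rhodamine fluorescence freed from ubiquitin-rhodamine substrate followed over time; top concentration of the series differs between compounds; % is set by controls: 0 for no effect and ±100 for the full control effect; nearly all actives have a fitted effect of over 35% in size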); conditions: purified USP1/UAF1, Ub-rhodamine cleavage fluorescence; series mostly up to 54.9 µM
Ubiquitin carboxyl-terminal hydrolase 1 (Homo sapiens), sequence (O94782 whole entry, looked up): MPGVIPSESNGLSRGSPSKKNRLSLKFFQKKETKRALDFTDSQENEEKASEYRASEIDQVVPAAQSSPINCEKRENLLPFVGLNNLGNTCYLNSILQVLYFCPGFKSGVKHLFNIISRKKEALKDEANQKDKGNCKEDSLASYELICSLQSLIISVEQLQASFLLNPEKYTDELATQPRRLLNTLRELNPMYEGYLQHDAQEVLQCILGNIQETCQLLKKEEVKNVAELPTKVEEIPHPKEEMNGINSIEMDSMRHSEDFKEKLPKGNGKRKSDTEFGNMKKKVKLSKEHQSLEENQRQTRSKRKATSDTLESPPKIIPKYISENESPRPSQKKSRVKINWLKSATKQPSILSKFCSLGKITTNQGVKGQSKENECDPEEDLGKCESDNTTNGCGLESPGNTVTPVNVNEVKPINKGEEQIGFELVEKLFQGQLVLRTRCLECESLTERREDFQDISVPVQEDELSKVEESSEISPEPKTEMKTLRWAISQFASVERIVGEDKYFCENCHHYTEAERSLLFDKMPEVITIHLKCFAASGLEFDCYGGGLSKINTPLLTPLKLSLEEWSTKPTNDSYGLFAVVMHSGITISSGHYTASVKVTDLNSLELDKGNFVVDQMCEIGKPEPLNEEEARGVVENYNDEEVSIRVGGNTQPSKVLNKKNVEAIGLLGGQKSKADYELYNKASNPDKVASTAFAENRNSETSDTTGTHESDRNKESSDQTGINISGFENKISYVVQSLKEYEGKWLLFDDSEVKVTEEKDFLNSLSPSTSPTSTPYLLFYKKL
Outline: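 Kinetic fluorescence assay: 1nM USP1/UAF1, 15 min compound preincubation, then 150nM Ub-Rho; 480/540 nm.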

[13] = Confirmation and Secondary Assay for Modulators of Hemoglobin Beta Chain Splicing at IVS2 654 locus (AID 910; active = well fitted curve in the direction sought with a large enough effect; an effect the other way counts as inactive or inconclusive;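 note: per-well total GFP intensity by laser scanning cytometry after 2-day treatment; % of control where 0% means no effect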); conditions: HeLa EGFP-654 splicing reporter, GFP fluorescence, 48 h; series mostly up to 38.3 µM
Outline: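 HeLa cells stably carrying EGFP interrupted by mutant beta-globin IVS2-654 intron (CMV-driven) were treated with compound for 2 days at 37C; corrected splicing was scored as total peak GFP intensity per well (488 nm excitation, 500-520 nm emission).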

[14] = molecular target: Cytochrome P450 3A4 (Homo sapiens) (UniProt P08684); assay: qHTS Assay for Activators of Cytochrome P450 3A4 (AID 885; active = well fitted curve in the direction sought with a large enough effect; an effect the other way counts as inactive or inconclusive; note: nearly all actives have a fitted effect of over 65% in size); conditions: recombinant CYP3A4, Luciferin-PPXE luminescence, 60 min; series mostly up to 57.1 µM
Cytochrome P450 3A4 (Homo sapiens), sequence (P08684 whole entry, looked up): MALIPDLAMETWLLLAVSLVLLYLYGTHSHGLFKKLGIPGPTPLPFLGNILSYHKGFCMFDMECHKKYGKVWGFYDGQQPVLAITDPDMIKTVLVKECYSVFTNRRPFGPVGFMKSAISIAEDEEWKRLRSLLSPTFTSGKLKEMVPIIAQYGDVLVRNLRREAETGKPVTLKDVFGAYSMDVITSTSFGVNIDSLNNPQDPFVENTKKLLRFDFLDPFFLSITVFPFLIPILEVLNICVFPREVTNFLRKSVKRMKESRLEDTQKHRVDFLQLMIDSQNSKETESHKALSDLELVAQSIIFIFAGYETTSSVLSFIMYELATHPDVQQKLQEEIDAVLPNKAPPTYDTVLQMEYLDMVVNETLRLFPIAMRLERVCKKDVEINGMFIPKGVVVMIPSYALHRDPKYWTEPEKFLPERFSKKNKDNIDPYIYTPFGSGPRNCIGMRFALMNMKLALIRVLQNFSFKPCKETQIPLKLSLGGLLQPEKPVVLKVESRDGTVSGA
Outline: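 Human CYP3A4 (20 nM) with Luciferin-PPXE at 25 uM (its KM) in 200 mM KPO4; 10 min compound preincubation, then NADPH regeneration and 60 min reaction at RT. Luciferin read by luminescence; normalized to 57 uM ketoconazole full inhibition.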

[15] = molecular target: Cytochrome P450 2C19 (Homo sapiens) (UniProt P33261); assay: qHTS Assay for Inhibitors and Substrates of Cytochrome P450 2C19 (AID 899; active = well fitted curve in the direction sought with a large enough effect; an effect the other way counts as inactive or inconclusive; note: potency is the fitted concentration of half-maximal effect; nearly all actives have a fitted effect of over 60% in size); conditions: recombinant CYP2C19, luciferin-H EGE luminescence; series mostly up to 57.1 µM
Cytochrome P450 2C19 (Homo sapiens), sequence (P33261 whole entry, looked up): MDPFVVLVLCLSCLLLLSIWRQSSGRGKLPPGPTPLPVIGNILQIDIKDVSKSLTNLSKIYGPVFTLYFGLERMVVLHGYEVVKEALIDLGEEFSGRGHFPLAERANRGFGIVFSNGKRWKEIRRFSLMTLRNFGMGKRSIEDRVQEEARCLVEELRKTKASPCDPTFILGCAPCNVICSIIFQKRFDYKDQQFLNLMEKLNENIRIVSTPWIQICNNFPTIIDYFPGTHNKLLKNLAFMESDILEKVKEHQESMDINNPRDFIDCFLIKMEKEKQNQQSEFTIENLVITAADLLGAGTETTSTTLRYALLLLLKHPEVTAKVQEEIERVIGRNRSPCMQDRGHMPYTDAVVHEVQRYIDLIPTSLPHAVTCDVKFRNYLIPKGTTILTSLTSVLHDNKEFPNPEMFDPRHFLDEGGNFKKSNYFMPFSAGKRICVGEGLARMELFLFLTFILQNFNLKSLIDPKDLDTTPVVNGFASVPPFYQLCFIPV
Outline: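 In 50mM KPO4, the reaction held 5nM enzyme and KM-level (10uM) Luciferin-H EGE; it ran 60 min at 37C after NADPH regeneration and a 10 min compound preincubation. Luminescence values were scaled to 57uM ketoconazole as complete inhibition.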

[16] = qHTS Assay for Identification of Small Molecule Agonists for Hypoxia Response Element Signaling Pathway (AID 914; active = well fitted activation curve with a large enough effect in the signal ratio, with a control signal flat, not every such curve was filed as active; the % refers to the signal ratio; note: potency is the fitted concentration of half-maximal effect); conditions: ME-180 (cervical carcinoma) HRE-bla reporter, beta-lactamase ratio, CoCl2, 17 h; activation: stronger effect = higher value
Outline: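 A beta-lactamase reporter under hypoxia response element control in ME-180 cells served as the system. Compound titrations plus EC50 CoCl2 ran 17 h at 37 degrees Celsius; AC50 values were fitted from %Activity.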

[17] = measured here: cell count channel max response
[18] = measured here: lipid channel max response

| SMILES | Potency [1] | activity change, negative = inhibition [2] | activity change, negative = inhibition [3] | activity, negative = inhibition [4] | Potency [5] | Potency [6] | Potency [7] | activity change, negative = inhibition [8] | max response [8, 17] [%] | max response [8, 18] [%] | outcome [9] | Potency [10] | outcome [11] | Potency [12] | Potency [13] | Potency [14] | Potency [15] | Potency [16] |
| --- | --- | --- | --- | --- | --- | --- | --- | --- | --- | --- | --- | --- | --- | --- | --- | --- | --- | --- |
| N#Cc1ccc(CN2CC[C@@]3(CCCN(C(=O)c4cccc(F)c4)C3)C2)cc1 | > 11.4 µM (inactive) | -24.8% (inactive) | -12.5% (inactive) | -4.01% (inactive) | > 46 µM (inactive) | inactive | inactive | -0.514% (inactive) | 0.82 | 2.5 | inactive | – | – | – | – | – | – | – |
| c1cncc(-c2nccc(-n3ccnc3)n2)c1 | > 11.4 µM (inactive) | -19.4% (inactive) | 1.68% (inactive) | -2.73% (inactive) | > 46 µM (inactive) | inactive | inactive | 7.22% (inactive) | 3.87 | 13.2 | inactive | > 46 µM (inactive) | inactive | inactive | – | – | – | – |
| CC(C)NC(=O)N1CCC2(CC1)CCN(S(=O)(=O)c1ccccc1)CC2 | > 11.4 µM (inactive) | -11.1% (inactive) | 6.99% (inactive) | -1.93% (inactive) | > 46 µM (inactive) | inactive | inactive | 3.73% (inactive) | -0.645 | 4.57 | inactive | – | – | – | – | – | – | – |
| CCNc1ncc2ncc(=O)n(C)c2n1 | > 11.4 µM (inactive) | 3.09% (inactive) | -4.43% (inactive) | -6.09% (inactive) | > 46 µM (inactive) | inactive | inactive | 5.71% (inactive) | 10.2 | 17.6 | inactive | > 9.22 µM (inactive) | – | – | – | – | – | – |
| CN(C)C(=O)c1ccc(-c2ccc3ncnc(NC4CCNCC4)c3c2)cc1 | > 11.4 µM (inactive) | -6.93% (inactive) | 7.8% (inactive) | 14.8% (inactive) | > 46 µM (inactive) | inactive | inactive | 6.36% (inactive) | 9.43 | 16.5 | inactive | > 46 µM (inactive) | inactive | inactive | inactive | – | – | – |
| O=C(c1csnn1)N1CCC2(CCCN(c3cccc(-c4ccccc4)c3)C2)CC1 | > 11.4 µM (inactive) | -12.3% (inactive) | -13.8% (inactive) | -5.72% (inactive) | > 46 µM (inactive) | inactive | inactive | -16.4% (inactive) | 9.62 | -3.2 | inactive | – | – | – | – | – | – | – |
| Cn1cccc1C(=O)N1CCC2(CC1)CN(C(=O)Nc1cccc(C#N)c1)C2 | > 11.4 µM (inactive) | -22.3% (inactive) | -2.19% (inactive) | -3.02% (inactive) | > 46 µM (inactive) | inactive | inactive | 4.61% (inactive) | 11.3 | 18.4 | inactive | – | – | – | – | – | – | – |
| Cc1ccccc1-c1cc(Nc2ccc(F)cc2)ncn1 | > 11.4 µM (inactive) | -11.7% (inactive) | 6.17% (inactive) | -0.99% (inactive) | > 46 µM (inactive) | inactive | – | 9.27% (inactive) | -1.72 | 7.96 | inactive | > 46 µM (inactive) | inactive | – | inactive | inactive | 0.631 µM (active) | – |
| COc1ccc(-c2nc3cnc(Oc4ccccc4)nc3n(Cc3cccs3)c2=O)cc1 | > 11.4 µM (inactive) | 0.136% (inactive) | -1.73% (inactive) | 16.1% (inactive) | > 46 µM (inactive) | inactive | inactive | -0.637% (inactive) | 27.6 | 28.4 | inactive | > 9.22 µM (inactive) | – | – | – | – | – | 2.51 µM (active) |
| O=S(=O)(c1ccccc1)N1CCC[C@@]2(CCN(c3ncccn3)C2)C1 | > 11.4 µM (inactive) | -0.184% (inactive) | 27.1% (inactive) | -4.75% (inactive) | > 46 µM (inactive) | inactive | inactive | 4.79% (inactive) | 6.87 | 13 | inactive | – | – | – | – | – | – | – |
| COc1cccc(-c2cc(NCc3cccc(C)c3)ncn2)c1 | > 11.4 µM (inactive) | -1.98% (inactive) | -3.2% (inactive) | -11.9% (inactive) | > 46 µM (inactive) | inactive | – | -15.5% (inactive) | 8.52 | -6.01 | inactive | > 46 µM (inactive) | – | – | – | – | – | – |
| Cc1cccc(CNc2ncnc3ccc(-c4ccccc4C#N)cc23)c1 | > 11.4 µM (inactive) | -28.4% (inactive) | 12.9% (inactive) | -7.62% (inactive) | > 46 µM (inactive) | inactive | – | 0.748% (inactive) | 4.98 | 4.86 | inactive | > 46 µM (inactive) | inactive | – | inactive | – | – | – |
